Pf growth 48h = Primary qHTS for delayed death inhibitors of the malarial parasite plastid, 48 hour incubation. P. falciparum luciferase growth in erythrocytes, 48 h. Potency, µM (series often up to 28.7 µM), inactives show top-dose activity change, negative = inhibition, hits mostly inhibitors. 310,000 tested, 5.9% active. AID 504832, 2011; also: potency is read from the fitted curve at half-maximal effect; % is scaled to controls: 0 for no effect and ±100 for the full control effect
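Here the parasites carry a stable luciferase gene and grow inside erythrocytes in Albumax-based RPMI medium with compound for one erythrocytic cycle. Activity is scored as loss of luminescent signal.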
Pf growth 96h = Primary qHTS for delayed death inhibitors of the malarial parasite plastid, 96 hour incubation. 320,000 tested, 6.9% active. P. falciparum luciferase reporter growth, 96 h. Potency, µM (highest dose often 28.7 µM), for the others: at the highest dose activity change, negative = inhibition, actives largely listed as inhibitors. AID 504834, 2011; also: potency is read from the fitted curve at half-maximal effect; % is scaled to controls: 0 for no effect and ±100 for the full control effect
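Two parasite generations (96 h, 37 C, 5% CO2) of compound exposure in infected erythrocytes (0.05% parasitemia, 2% hematocrit). Luciferase-reporter P. falciparum; decreased luminescence indicates inhibited growth, aimed at apicoplast-acting delayed death.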
Cycloheximide cs = Cycloheximide Counterscreen for Small Molecule Inhibitors of Shiga Toxin. 300,000 tested, 12% active. max response, %. AID 2314, 2010. cell reporter, cycloheximide protein synthesis inhibition counterscreen; in the data active = max response mostly above about 13%, no sharp cut-off; inactive = mostly below about 14%; also: read at 38.3 µM for the half of the compounds with a filed dose; 0% is about no effect
LmPK inhibitor = qHTS Assay for Inhibitors of Leishmania Mexicana Pyruvate Kinase (LmPK). Potency, µM (doses to about 57.5 µM), without a hit: at the highest dose activity change, negative = inhibition, most hits filed as inhibitors. 290,000 tested, 0.37% active. purified LmPK, Kinase-Glo ATP luminescence, 1 h; also: potency is read from the fitted curve at half-maximal effect; % is scaled to controls: 0 for no effect and ±100 for the full control effect
Target sequence (Q27686 whole entry, looked up): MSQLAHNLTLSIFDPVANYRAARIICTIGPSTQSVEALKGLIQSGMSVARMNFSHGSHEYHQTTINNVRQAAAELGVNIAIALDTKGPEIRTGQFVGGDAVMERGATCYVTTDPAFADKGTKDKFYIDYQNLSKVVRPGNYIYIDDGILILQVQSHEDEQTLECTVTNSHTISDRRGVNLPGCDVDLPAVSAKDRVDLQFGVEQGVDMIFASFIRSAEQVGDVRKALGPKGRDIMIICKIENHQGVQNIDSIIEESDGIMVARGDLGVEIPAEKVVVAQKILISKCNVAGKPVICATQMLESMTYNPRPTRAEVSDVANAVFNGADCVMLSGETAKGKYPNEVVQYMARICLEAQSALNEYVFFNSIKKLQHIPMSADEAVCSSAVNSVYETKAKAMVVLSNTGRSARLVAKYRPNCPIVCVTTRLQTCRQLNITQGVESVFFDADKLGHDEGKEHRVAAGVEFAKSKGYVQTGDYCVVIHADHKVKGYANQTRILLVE
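Purified LmPK (0.1 nM) converted ADP (0.1 mM) to ATP with PEP (0.5 mM) in imidazole buffer pH 7.2 with KCl and MgCl2, 1 h at room temperature. ATP was read by Kinase-Glo luminescence; data normalized to uninhibited and no-enzyme controls.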
Shiga toxin inh = A qHTS for Small Molecule Inhibitors of Shiga Toxin; Vero cells, Shiga toxin protein synthesis inhibition reporter; inhibition, % at 38.7 µM; 290,000 tested, 9.2% active; in the data active = inhibition mostly above about 28%, no sharp cut-off; inactive = mostly below about 43%; also: 0% is about no effect
* = called active by the depositor; u = inconclusive; x = no result given; + = active, no number; ! = not confirmed by another sample; [ ] = remark or other dose. Sampled rows, rich in hits. Any-hit rate of the full collection: about 22%. Unless noted, calls follow the shape of the dose curve; as a rule, active = well fitted inhibition curve with a large enough effect; inconclusive = small, poorly fitted or top-dose-only effect, or another doubt; inactive = no such curve, though single readings can be large or run the other way.

SMILES	Pf growth 48h	Pf growth 96h	Cycloheximide cs	LmPK inhibitor	Shiga toxin inh
O=C(NCCC(=O)N1CCC2(CC1)NCCc1[nH]cnc12)c1ccc(F)c(F)c1	5.8%	29.3%	-2.0	0.5%	-2.0
O=C(Nc1ccccc1F)c1ccc(Br)o1	53.7%	13.6%	55.3*	-17.1%	+!
COc1ccc(C(=O)COC(=O)CCN2C(=O)C3CC=CCC3C2=O)c(OC)c1 (stereo not drawn)	32.8%	63.8%	x	x	x
Cc1ccc2cc(C)c3nnc(SCC(=O)Nc4nc5c(s4)CCCC5)n3c2c1C	-6.9%	11.7µM*	11.9*	-3.0%	19.6
COc1cnc(-c2ccccn2)nc1Sc1ccccc1Cl	u	u	-2.4	8.8%	-4.6
Cc1ccc(C(=O)OCC(=O)NNC(=O)c2cccs2)c(O)c1	-1.6%	33.6%	x	x	x
COC(=O)C1=C(c2ccc(F)cc2OCc2ccccc2)C[C@@H]2CC[C@H]1N2C(=O)N1CCOCC1	6.57µM*	u	x	x	x
CCc1cccc(C)c1NC(=O)Nc1ccc2c(c1)OCO2	15.3%	56.6%	7.1	0.6%	23.1
COc1ccc(CC(=O)NCc2ccco2)cc1OC	-2.5%	x	-7.2	1.9%	-23.0
CCN(Cc1ccccc1)S(=O)(=O)c1c(C)[nH]c(C)c1C(=O)N1CCCCC1	u	u	13.9	1.2%	-6.0
COc1ccccc1OCC(=O)NCc1ccco1	9.9%	-22.3%	8.2	-0.1%	23.8
O=C(Cc1ccccc1[N+](=O)[O-])Nc1ccc2c(c1)OCO2	39.4%	u	17.4*	-8.9%	65.8
COCCCNS(=O)(=O)c1cc2c3c(c1)C(C)C(=O)N3CCC2 (stereo not drawn)	10.6%	10.9%	1.0	-2.4%	-3.0
Cc1ccc(C(=O)N/N=C(\CC(C)C)c2ccccc2)cc1	38.2%	74.6%	44.1*	-1.0%	71.5*
CC1(C)O[C@@H]2C[C@H]3[C@@H]4CCC5=CC(=O)C=C[C@]5(C)[C@@]4(F)[C@@H](O)C[C@]3(C)[C@]2(C(=O)CO)O1	u	u	4.5	7.4%	8.6
O=C(C[N+]12CCC(CC1)C(CO)C2)c1ccc(Br)cc1 (stereo not drawn)	-14.1%	-25.1%	7.3*	4.1%	26.8
Cc1occc1C(=O)Nc1cccc([N+](=O)[O-])c1C	24.0%	90.6%	4.1	2.9%	9.0
Cc1ccc(S(=O)(=O)N2CCc3cc4c(cc3C2C)OCCCO4)cc1 (stereo not drawn)	-27.2%	u	7.5	10.7%	-2.3
COc1cccc(NC(=O)C2CCN(c3cnccn3)CC2)c1	2.1%	102.8%	20.0	-7.2%	-5.2
CCOc1cc2c(cc1OCC)-n1cccc1C(c1cccc(F)c1F)NC2 (stereo not drawn)	u	u	13.3	-3.7%	-5.2
C/C(=N\NC(=O)CSc1nc2ccccc2s1)c1ccco1	44.9%	20.8%	17.1*	0.7%	48.0*
O=C(O)c1cc(N2C(=O)C3CC=CCC3C2=O)ccc1NCc1cccnc1 (stereo not drawn)	x	19.3%	-3.4	21.3%	1.1
CNc1ccccc(C(=O)/C=C/c2ccccc2OC)c1=O	u	u	30.6*	2.0%	55.0*
N#C/C=C(/N)c1ccc(Br)cc1	13.1µM*	10.4µM*	9.1	1.3%	5.0
Cc1ccc(S(=O)(=O)c2c(C)cc(C)[nH]c2=O)cc1	-7.2%	-7.6%	6.2	2.3%	-10.4
SMILES	Pf growth 48h	Pf growth 96h	Cycloheximide cs	LmPK inhibitor	Shiga toxin inh
CC(C)(C)C(=O)OCc1nc(-c2ccc3c(c2)OCCO3)cs1	91.4%	162.0%	54.2*	-13.0%	113.8*
CCOc1ccc(-c2cc(C(=O)NCCCN3CCCC3)c3ccccc3n2)cc1	11.7µM*	-7.0%	11.2	3.9%	15.0
NC(=O)/C(=C/c1cccnc1)NC(=O)c1ccccc1	13.2%	16.6%	-1.3	-3.2%	6.9
COc1ccc(C(CNC(=O)c2ccc(OC)c(S(=O)(=O)N3CCCC3)c2)N2CCCC2)cc1 (stereo not drawn)	u	10.4µM*	x	x	x
O=C(OCCN1CCCC1)C1(c2ccccc2)CCCC1	0.9%	0.738µM*	-0.8	-11.4%	-10.8
O=C(COC(=O)C1CC1)c1c[nH]c2ccccc12	36.1%	5.0%	56.7*	-21.3%	75.8*
O=C(NNc1nc(N2CCOCC2)nc(N2CCOCC2)n1)Nc1ccc(Cl)cc1	u	26.0%	10.1	4.3%	19.1
C/C(=N\NC(=O)c1ccc(Br)cc1)c1cccc(NC(=O)c2cccnc2)c1	8.3%	-10.2%	13.0	1.0%	70.0
CCOc1ccc(N2C(=O)CN=C2Nc2ccccc2F)cc1	-22.0%	63.9%	-4.4	-6.4%	5.8
Cc1ccc(OP(=O)(Nc2cccc(C)c2)Oc2ccc(C)cc2)cc1	u	0.0%	-0.6	-0.3%	23.0
COc1ccccc1C(=O)Nc1cccc(C(=O)c2ccccc2)c1	-11.2%	43.7%	12.7*	8.0%	19.6
Cc1ccc(S(=O)(=O)N2CCC(=O)N(C(COCc3cccc(C(F)(F)F)c3)Cc3ccccc3)CC2)cc1 (stereo not drawn)	u	6.57µM*	-2.0	4.1%	-12.7
O=C1c2ccccc2S(=O)(=O)N1Cc1cc(=O)n2ccsc2n1	u	13.1µM*	-2.6	-13.8%	-2.3
O=C(/C=C/c1ccccc1Cl)Nc1cccc(S(=O)(=O)NC2=NCCCCC2)c1	0.0%	u	23.0*	0.4%	64.6*
COCCn1c(=O)[nH]c2cc(C(=O)Nc3cccc(F)c3)ccc2c1=O	39.3%	u	8.2	1.5%	26.3
O=C1C2C3C=CC(C2C(=O)N1C1CCCCC1)C1C2C(=O)N(C4CCCCC4)C(=O)C2C31 (stereo not drawn)	18.9%	u	-2.5	3.9%	-13.4
Cc1cccc(C(=O)Oc2ccc(/C=N/NC(=O)c3cc(O)cc(O)c3)cc2)c1	u	38.3%	11.8	20.7%	1.4
CC(=O)c1ccc(NC(=O)CSc2ccc(-c3sc(C)nc3C)nn2)cc1	u	u	12.9*	-2.6%	18.2
CCO[C@H]1OC(C(=O)NCc2nc3ccccc3[nH]2)=C[C@@H](c2ccccc2)[C@@H]1CCCO	-3.3%	-6.6%	-1.9	1.5%	-2.7
CSCCC(NC(=O)c1ccco1)C(=O)NCC(C)(C)N1CCOCC1 (stereo not drawn)	1.2%	4.3%	x	x	x
COCCCNC(=O)CN(c1ccc(F)cc1)S(=O)(=O)c1ccc2c(c1)OCCO2	6.9%	2.3%	1.2	-9.1%	-3.2
C/C(=C\c1cccc(Cl)c1Cl)C(=O)c1c(C)cc(C)[nH]c1=O	0.0%	18.5µM*	-2.9	-0.6%	-15.5
CC1(C)NC(=O)N(CC(O)COc2ccccc2C(=O)Nc2ccccc2)C1=O (stereo not drawn)	-9.7%	13.1µM*	-1.5	-2.1%	-10.7
CN1CCN(C(=O)c2cc(=O)c3cc(Cl)cc(Cl)c3o2)CC1	33.0%	35.5%	1.2	0.3%	-7.2
CN(C)S(=O)(=O)c1cccc(NC(=O)c2n[nH]c(=O)c3ccccc23)c1	-14.4%	u	7.5	-2.1%	1.6
CC(=O)N=c1c(C#N)cc2c(=O)n3ccccc3nc2n1Cc1ccccc1	u	8.28µM*	-0.4	0.7%	-3.2
CCOC(=O)N1CCC(N2CCCC(C(=O)c3ccc4cc(OC)ccc4c3)C2)CC1 (stereo not drawn)	8.28µM*	u	-2.5	3.1%	-4.1

Screening results from PubChem.
